Results taken from PubChem BioAssay (NCI).
The panel holds about 83,000 compounds, 20% with a hit somewhere; the sample as a whole holds those more often.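 Note: values are percent growth. 100 is the growth of untreated cells, values between 100 and 0 indicate rising inhibition; between -100 and 0 indicates cell death.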 Values without a mark were called inactive. The source made the active and inactive calls.

Test system: U251 CNS
Assay: NCI-60 one-dose screen, 48 h (100 = growth as untreated, 0 = no growth, -100 = all killed)
Details: 10 µM unless noted
Procedure: Growth inhibition of the U251 human tumor cell line is measured as a screen for anti-cancer activity. Cells are grown in 96 well plates and exposed to the test compound for 48 hours. Compounds are tested at a single concentration, which is 10^-5 M for most compounds. The reported endpoint is percent growth (GI% or GIPRCNT), where numbers from 0 - 100% represent growth inhibition, and numbers from -100% - 0 represent cell death. For example, a value of 40 represents 60% growth inhibition. A value of 0 means no net growth occurred over the course of the experiment. A value of -40 indicates 40% of cells at the beginning of the experiment died by the end of the experiment. A value of -100 means all cells are dead at the end of the experiment.
NCI-60 Human Tumor Cell Lines Screen was performed using the standard one-dose NCI protocol, which is described in more detail at https://dtp.cancer.gov/discovery_development/nci-60/default.htm.
Compounds with GIPRCNT values below 10 were considered active. Activity score was based on GIPRCNT using the following formula: […]
Score is 0 for GIPRCNT values of 100 or above, 50 for GIPRCNT values of 0, and 100 for GIPRCNT values of -100.

| Structure (SMILES) | growth |
| --- | --- |
| CN1C(=O)C(=Cc2cn(Cc3ccccc3)c3ccc(Br)cc23)C(=O)N(C)C1=O | 97.5% |
| N=c1ccn2c(n1)O[C@@H]1[C@@H](O)[C@H](CO)O[C@@H]12 | 52.2% |
| O=C(/C=C/c1ccccc1)CC(c1ccccc1)N1CCOCC1 (stereo not given) | 0.707% (active) |
| CC1CC(C)/C(=N/NC(N)=O)C(C(O)CC2CCC(=O)NC2=O)C1 (stereo not given) | 35.1% |
| CC(C)C/C(=N\NC(=O)c1ccncc1)c1cc(Cl)ccc1O | 25.1% |
| O=C(CCc1nnc(SCc2ccccc2)s1)c1nc2ccccc2[nH]1 | 89.6% |
| CCC(C)(C)C(=O)O[C@H]1C[C@@H](C)C=C2C=C[C@H](C)[C@H](CC[C@@H]3C[C@@H](O)CC(=O)O3)[C@H]21 | 4.81% (active) |
| COc1cc(/C=C/C(=O)c2c(-c3ccc(F)cc3)nc3sc(C)nn23)cc(OC)c1OC | 21.3% |
| O=C1OCC/C1=C\OCCCO/C=C1\CCOC1=O | 99.6% |
| Clc1nc(Cl)c2ncn(-c3ccccc3)c2n1 | 42.7% |
| O=c1ccn(C2CCCO2)c(=O)[nH]1 (stereo not given) | 97.2% |
| OCc1nnn(-c2ccccc2)c1CO | 104% |
| Nc1ncc(-c2cnn(C3CCNCC3)c2)cc1-c1nc2cc(Cl)ccc2o1 | -100% (active) |
| COc1ccc(C2CC(c3cccc(Nc4ccnc5cc(Cl)ccc45)c3)=NN2C=O)cc1 (stereo not given) | 16.5% |
| Cn1c(=O)c2c(nc(Br)n2CCC(=O)Nc2ccc(F)cc2)n(C)c1=O | 96.7% |
| O=C1Cc2cc(CCN3CCN(CCOCCO)CC3)c(Cl)cc2N1Cc1ccc(-c2ccccc2-c2nn[nH]n2)cc1 | 94.1% |
| Fc1ccc([C@@H]2CCNC[C@H]2COc2ccc3c(c2)OCO3)cc1 | 70.3% |
| Fc1ccc(-c2nnc(/C=C/c3cn(-c4ccccc4)nc3-c3ccccc3)o2)cc1 | 82.1% |
| c1cncc(CNc2ccccc2-c2nnc(Nc3ccc4c(c3)OCO4)o2)c1 | 23% |
| S=C(Nc1ccc(C2=NCCN2)cc1)Nc1ccc(C2=NCCN2)cc1 | 97.9% |

| Structure (SMILES) | growth |
| --- | --- |
| Cc1cc(C(=O)O)c(C)cc1C(=O)O | 109% |
| COc1ccc2nc(-c3ccc(-n4cncc4-c4ccc(OC)c(N)c4)cc3)sc2c1 | 105% |
| CCOC(=O)c1c(NC(=O)C2CCCCC2C(=O)O)sc2c1CCCC2 (stereo not given) | 99.1% |
| CCOc1ccccc1C(=O)OCC(=O)Nc1cccc(S(=O)(=O)N(C)C)c1 | 105% |
| Clc1ccc(-n2cnc3c(Cl)ncnc32)cc1Cl | 78.2% |
| CC/C(=C\c1ccc(N(C)C)cc1)c1nc2ccccc2c(=O)[nH]1 | 86.3% |
| NC(=Nc1ccccc1)SCCCCSC(N)=Nc1ccccc1 | 72.4% |
| Cc1ccc(NC(=O)COC(=O)c2ccc(S(=O)(=O)N3CCCCCC3)cc2)cc1 | 104% |
| S=C1SCN(Cc2ccccc2)CN1Cc1ccco1 | 97.3% |
| O=C(Nc1ccc(Cl)cc1)Nc1ccc(Oc2nncc3ccccc23)cc1 | -31.1% (active) |
| O=C1C[C@@H]2/C(=C(O)\C=C\c3ccccc3)C(=O)C=C[C@@H]2O1 | 1.95% (active) |
| COc1cc2c(C#N)n3c(c2cc1OC)C(=O)C(c1ccccc1)Oc1ccccc1-3 (stereo not given) | 24.4% |
| Oc1[nH]c2ccc(Cl)cc2c1/C=c1/ccc2c(c1)N=C(c1ccc(C(F)(F)F)cc1)N=2 | 49.8% |
| Clc1ccc(CCC(Cn2ccnc2)Sc2c(Cl)cccc2Cl)cc1 (stereo not given) | 57.2% |
| CN1CCN(Cc2ccc(NC(=O)c3[nH]ncc3Nc3ccnc4ccnn34)cc2)CC1 | 62% |
| CC(=O)O[C@H]1C(=O)[C@@]2(C)C([C@H](OC(=O)c3ccccc3)[C@]3(O)C[C@H](OC(=O)[C@H](O)[C@@H](NC(=O)c4ccccc4)c4ccccc4)C(C)=C1C3(C)C)[C@]1(OC(C)=O)CO[C@@H]1C[C@@H]2O (stereo not given in full) | 13.5% |
| COc1ccc(-c2cc(Cc3cccs3)c(=O)n(Cn3cncn3)n2)cc1 | 97.2% |
| CC(=O)Nc1ccc2c(c1)Cc1c(F)c(F)c(F)c(F)c1-2 | 78.8% |
| COc1cc(NC(=O)c2cc3ccccc3cc2O)c(OC)cc1Cl | 13.1% |
| c1ccc(-n2nnnc2-c2cccc3ccccc23)cc1 | 19.5% |
